# Whole data set: some 68,000 sequences, median “fluorescence intensity (a.u.)” near 9,100, cut for the highest 2% near 16,000. This excerpt belongs to a sample that is enriched for the highest values.
# Target: OsWRKY34 (Oryza sativa, UniProt Q0JBA9 1-250)
# Assay: protein-binding microarray (RPBM); PBS, 2% BSA, 51.3 ng/ul salmon testes DNA, 50 uM zinc acetate, 200 nM TF, 25 C, 1 h; high values mean tight binding
# Conditions: protein: recombinant; tags: N-terminal polyhistidine and DsRed monomer fusion (pET32a); label: CyDye5-dUTP incorporated in the synthesized complementary strand; 3' TTTTT single-stranded linker to array surface; dsDNA, one strand shown
# Method in brief: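 The binding signal for each feature is its fluorescence intensity in arbitrary units. An Axon 4000B scanner was used to read a custom Agilent array that had been made double-stranded with Cy5-dUTP primer extension, blocked with 2% BSA, incubated at 25 °C for 1 h with 200 nM protein in PBS, 2% BSA, salmon testes DNA and 50 µM zinc acetate, and washed. The protein was an N-terminal polyhistidine–DsRed transcription factor fusion from E. coli BL21-CodonPlus, purified on Ni–NTA.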
# OsWRKY34, sequence (Q0JBA9 entry or part of it): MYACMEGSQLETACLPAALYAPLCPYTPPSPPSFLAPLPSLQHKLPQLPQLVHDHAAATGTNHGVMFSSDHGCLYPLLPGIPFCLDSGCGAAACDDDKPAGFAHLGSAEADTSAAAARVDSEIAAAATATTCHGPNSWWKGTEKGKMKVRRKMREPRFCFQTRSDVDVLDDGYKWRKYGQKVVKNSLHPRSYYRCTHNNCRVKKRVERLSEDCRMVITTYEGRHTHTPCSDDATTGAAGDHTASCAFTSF
row,Sequence,binding signal
1,TCTCCTGGTTTTGTGTGTTAGCGCTGTCAGTGTGTGGGTGCGGAGTCACCTAGTGCAG,8120 fluorescence intensity (a.u.)
2,TCGGCTTGGTGGGGCTGGAGAACGTCTTTTCTCAATTGTGCGGAGTCACCTAGTGCAG,22000 fluorescence intensity (a.u.)
3,TTGTTCTTCTTTTTTGGTCTGGTTTTTTTTGTGGTTTCTTCGGAGTCACCTAGTGCAG,16700 fluorescence intensity (a.u.)
4,TTTGACCAACCGAAACTCGACGGCCCACCCACCAACCACCCGGAGTCACCTAGTGCAG,9420 fluorescence intensity (a.u.)
5,TATACTCCCTCCATTTCAAAATGTTTGACACCGTTGACTTCGGAGTCACCTAGTGCAG,9590 fluorescence intensity (a.u.)
6,GGAGGCGGTGGTGTTGGAGTTGGAGGGCGCGTGGAGGTGGCGGAGTCACCTAGTGCAG,12900 fluorescence intensity (a.u.)
7,CCCGGCGGCCCGATCACCACCTGCCCGAACACCATCCTCCCGGAGTCACCTAGTGCAG,8530 fluorescence intensity (a.u.)
8,CACTGCTTCTCACCCAACTCGCGCGCGCCATTCCTTGCCTCGGAGTCACCTAGTGCAG,11600 fluorescence intensity (a.u.)
9,TCCATGCAGTCTTCTTCTTCTGCAGCCTATGCTGTTAGTCCGGAGTCACCTAGTGCAG,11700 fluorescence intensity (a.u.)
10,GCCAACCGCATGCCGTCCCCGATGCCGCCCGCCGTCAACCCGGAGTCACCTAGTGCAG,8290 fluorescence intensity (a.u.)
11,TTCCTCCGTCTGCGTGCCGGCTTCTGTCTTCCTCCGCGCGCGGAGTCACCTAGTGCAG,17300 fluorescence intensity (a.u.)
12,CTTGGGGAAGGCGGCGGGTGTCGGGGAGGGCGAGGGTATCCGGAGTCACCTAGTGCAG,18000 fluorescence intensity (a.u.)
13,TCGCCGGCGGAGGAGTTGGTGTGGAGAGGGCGGGGAGATGCGGAGTCACCTAGTGCAG,9560 fluorescence intensity (a.u.)
14,GAAATATCAACAACCCTATAAAAAAAGTCAACCCATGTACCGGAGTCACCTAGTGCAG,9120 fluorescence intensity (a.u.)
15,GGCCTAATTATTGCCTTAATTTTTCTCTTTGGTTTTCTCACGGAGTCACCTAGTGCAG,9070 fluorescence intensity (a.u.)
16,GTGGGTATGGTTGACTTGACGGACGTACTACTCCATACTACGGAGTCACCTAGTGCAG,8190 fluorescence intensity (a.u.)
17,ATCTGTAGTCCGTTGCTCTTCTCTCTCATATTTTATCTCGCGGAGTCACCTAGTGCAG,11700 fluorescence intensity (a.u.)
18,GGGCTGTTATCTCTGATGTGTTTTCTGCCTCTCATGTCATCGGAGTCACCTAGTGCAG,17000 fluorescence intensity (a.u.)
19,GCGCGGCGCGGCGGGACGGGGTGGGGCGAGGGCAGCAGCGCGGAGTCACCTAGTGCAG,8520 fluorescence intensity (a.u.)
20,GCATTAGAACGAGCGCACCCACTTTCAGTTCTCAAATTATCGGAGTCACCTAGTGCAG,8670 fluorescence intensity (a.u.)
21,ATGGCCGCTGTCTTATGTCGTCTCGTTCAAATAAAATCTCCGGAGTCACCTAGTGCAG,8370 fluorescence intensity (a.u.)
22,TAGGCTATCTTTTGAAGGGAGGGGTTTTTTCATCACCTATCGGAGTCACCTAGTGCAG,17000 fluorescence intensity (a.u.)

row,Sequence,binding signal
1,CGAGTCGAGCTTTTCTTTCTTTGGTTGGTTGGTTGGTGTTCGGAGTCACCTAGTGCAG,19600 fluorescence intensity (a.u.)
2,TCGCTAGGAGTGGTGGTGGTGGTGGGAGGAGGAGGCGATGCGGAGTCACCTAGTGCAG,13000 fluorescence intensity (a.u.)
3,TCCTATGCCTGCAGCCTGTATCAAAAAATTTTCACAATGTCGGAGTCACCTAGTGCAG,8480 fluorescence intensity (a.u.)
4,ACTCCTCTTCTCTTCATTTTCTTCTTCCCCTGTGCTTCTCCGGAGTCACCTAGTGCAG,10900 fluorescence intensity (a.u.)
5,GCCTGCTGTTCCTTTTAGTTTCTCCAAGCTCCTGCCAACACGGAGTCACCTAGTGCAG,8320 fluorescence intensity (a.u.)
6,CACTCAACCTAACTGTTGAACGGTCCTGTTCTGGCCAACGCGGAGTCACCTAGTGCAG,8890 fluorescence intensity (a.u.)
7,TCCGTCGTCTTCCTTTACTGGTTCTATGTCTTCTCAGTAACGGAGTCACCTAGTGCAG,10800 fluorescence intensity (a.u.)
8,GCTCGCTTTCTCAGGTCTTTCTCTTCCCCGTATCCCCACTCGGAGTCACCTAGTGCAG,10500 fluorescence intensity (a.u.)
9,GCAACCACTGTCTCGCTCTCCGCCGCCATCGCCGCCGCCGCGGAGTCACCTAGTGCAG,10500 fluorescence intensity (a.u.)
10,GGGTTATGTTTCATTTGTATTATTTTCTTAATTCTTACACCGGAGTCACCTAGTGCAG,12700 fluorescence intensity (a.u.)
11,AACGCGTGTATTTCTATGCTTTTGATATTGATCTTGCATCCGGAGTCACCTAGTGCAG,8230 fluorescence intensity (a.u.)
12,ATTTTATTGTTGCGGTTGCCAATCAACAACGACGTCATTTCGGAGTCACCTAGTGCAG,9550 fluorescence intensity (a.u.)
13,TCTGCCTTGAAGTGGTACCGTGGGTGGGAGGGTAGTTATGCGGAGTCACCTAGTGCAG,11500 fluorescence intensity (a.u.)
14,GACTTTTTAGCACATGTTTAACCGTTCGTCTTATTCAAAACGGAGTCACCTAGTGCAG,12100 fluorescence intensity (a.u.)
15,CTCTCATGTATATACATTAATTATGTTTTTGTCCCCATTTCGGAGTCACCTAGTGCAG,9950 fluorescence intensity (a.u.)
16,CTTTGTGCTGGACCGACGACGTCGTTCGCTCTTTTATCCTCGGAGTCACCTAGTGCAG,9040 fluorescence intensity (a.u.)
17,ATGACTTTAATATGTTAGCTTTTCATGCATGTGTCAATTTCGGAGTCACCTAGTGCAG,8700 fluorescence intensity (a.u.)
18,CCCCGTCGTTGTCGCCACCTACTTCTACCTGCGCGGATTCCGGAGTCACCTAGTGCAG,10800 fluorescence intensity (a.u.)
19,ATTCTCAAGTTTGAATTGGGTGTATTGGGTTGGGCTAAATCGGAGTCACCTAGTGCAG,16700 fluorescence intensity (a.u.)
20,TTAAAAAACATTGTACCACAAGTAGCAACAAATTAATGCTCGGAGTCACCTAGTGCAG,26900 fluorescence intensity (a.u.)
21,TCCCTCCGTTTTTTAATAGATGATGCCGTTGACTTTTTCTCGGAGTCACCTAGTGCAG,19300 fluorescence intensity (a.u.)
22,ATCTTATTAATTAATTCTTTGTGTTTCATATTATTCTAATCGGAGTCACCTAGTGCAG,10300 fluorescence intensity (a.u.)

row,Sequence,binding signal
1,AAGACATGTGAATTTTGGTGGGATGTGGATGGGGAATTGACGGAGTCACCTAGTGCAG,9840 fluorescence intensity (a.u.)
2,GACGCCGTTGATTTTTTCTCACATGTTTGACCATTCGTCTCGGAGTCACCTAGTGCAG,18000 fluorescence intensity (a.u.)
3,GGTGCGGGGTGGCGGTGCTCGGCCACAGCGGCGCGCGGGGCGGAGTCACCTAGTGCAG,8130 fluorescence intensity (a.u.)
4,GCGTTTTCGGCGGGGAACGCGGGGAGGCGGGTGGGGTTGACGGAGTCACCTAGTGCAG,21800 fluorescence intensity (a.u.)
5,ATTTTGGTCAAATTTAAACTAATCTAAGTTTGACTAATTTCGGAGTCACCTAGTGCAG,8610 fluorescence intensity (a.u.)
6,CTCTTATAACCACTTCTTTTTAAATCATTTGTTTATATGTCGGAGTCACCTAGTGCAG,10200 fluorescence intensity (a.u.)
7,ACCTGTGCTTGATGGGATGGAAGCTTGGATTAGGTTGGTTCGGAGTCACCTAGTGCAG,8560 fluorescence intensity (a.u.)
8,CAAAGTTGTGTGTTGTGAAGTGTGAAGGAGAGCTCTATTTCGGAGTCACCTAGTGCAG,8610 fluorescence intensity (a.u.)
9,GGTTTCTTCTCATTCTTCTTTTTTTCCTTTTTTCTACACGCGGAGTCACCTAGTGCAG,14000 fluorescence intensity (a.u.)
10,GCGGTGGAGGCGGTGGCGGTGGTGGCGGTGGTGGAGGATGCGGAGTCACCTAGTGCAG,21200 fluorescence intensity (a.u.)
11,TACATACTCCTACTCCGTAGTTTGCTGCTTTGTTGGATTCCGGAGTCACCTAGTGCAG,12900 fluorescence intensity (a.u.)
12,AGTAGTCCTTCAAGCTCCAATCATATACCCCTGATACTAACGGAGTCACCTAGTGCAG,8300 fluorescence intensity (a.u.)
13,GTGTTGTGGTTTACTGAATTGATGTTTGGCTTAAGTGATGCGGAGTCACCTAGTGCAG,11800 fluorescence intensity (a.u.)
14,GTAGTTTTTTTCCTAGTTTCAGTTTTTGTTTTGCTTTTTTCGGAGTCACCTAGTGCAG,11200 fluorescence intensity (a.u.)
15,TACTACACTATTAATATATGGTCCAACCTGTCATACACACCGGAGTCACCTAGTGCAG,10700 fluorescence intensity (a.u.)
16,GCTTGTTGTGGGCTGTGGACTGGGTGTGTGTGTGTGCTTTCGGAGTCACCTAGTGCAG,9420 fluorescence intensity (a.u.)
17,GAACTTATTTTACTGCAATTGTTTGCATCACTTATTCTAACGGAGTCACCTAGTGCAG,9570 fluorescence intensity (a.u.)
18,CGCTTACAGTCCACTCTCCACTGCGCCCGCATGAGTCATGCGGAGTCACCTAGTGCAG,8880 fluorescence intensity (a.u.)
19,GCCGTTAACTTTTTTAAATATGTTTGACCGTTCGTCTTATCGGAGTCACCTAGTGCAG,10800 fluorescence intensity (a.u.)
20,ATCCCGCTTATCCCACTTCTAATTCATTTTTTCTTTTAAACGGAGTCACCTAGTGCAG,10900 fluorescence intensity (a.u.)
21,TTCTTGCCGGAGGAGGGGCAGGGGAGGGAGCCGGGCGGGACGGAGTCACCTAGTGCAG,23500 fluorescence intensity (a.u.)
22,GCAGCGCTCGTCTCTCTCTGTCTCTCCACTCTCTTCTCTCCGGAGTCACCTAGTGCAG,10100 fluorescence intensity (a.u.)

row,Sequence,binding signal
1,AGCGCTACTCCACATCTGTTTGCTCGTGCTCTCCGGATCTCGGAGTCACCTAGTGCAG,8550 fluorescence intensity (a.u.)
2,AGTATCAAGCGATACAGGAGCTCCTCACTCCATCTCTCTACGGAGTCACCTAGTGCAG,8330 fluorescence intensity (a.u.)
3,ATACTAGTCCATTCGAGTTGAAACGTTCAGTGAACAGCTACGGAGTCACCTAGTGCAG,8030 fluorescence intensity (a.u.)
4,GTCGCGCCTGACGCCGCCGTTGCGCCTGCCACCGCCTGTCCGGAGTCACCTAGTGCAG,8220 fluorescence intensity (a.u.)
5,GTCCTGCTGCTTCCGCCGCCGCCACCGTCCTGCTGCTTCCCGGAGTCACCTAGTGCAG,9500 fluorescence intensity (a.u.)
6,TTGGATTGGTTTCTTTCTGCTCTGTTGCAGCTCCGTTGTCCGGAGTCACCTAGTGCAG,9560 fluorescence intensity (a.u.)
7,CCGCCACATGCTGCTGCCGCCCCAGCCGTCGGCTGCTTCTCGGAGTCACCTAGTGCAG,8560 fluorescence intensity (a.u.)
8,TTGATTTTGCTCGTGGTGTGTGTTTGTGTTTGGTATGGTTCGGAGTCACCTAGTGCAG,18400 fluorescence intensity (a.u.)
9,ACTTCCCATTGTTGTTGCCATCGCCGCCGCCGCCGCCGCCCGGAGTCACCTAGTGCAG,12200 fluorescence intensity (a.u.)
10,TCGGTGGGTGGTTGGGGATATTGCAAAAAGTATATAAAAACGGAGTCACCTAGTGCAG,15800 fluorescence intensity (a.u.)
11,TACATGTTTGACTTTGACTTGGTTTTTGGATATTTCATTTCGGAGTCACCTAGTGCAG,9170 fluorescence intensity (a.u.)
12,TTTCGATTGATTTTGCCTCCTGAAGCGTTGTCTAGCTTTTCGGAGTCACCTAGTGCAG,8180 fluorescence intensity (a.u.)
13,GGTGGCGTGCAGGGTGGAGCGGGAGGGCGGCGGCGGGTGGCGGAGTCACCTAGTGCAG,17300 fluorescence intensity (a.u.)
14,TCACTTTTCATGTACAAAACATGTTGATATTGTGGTTGGTCGGAGTCACCTAGTGCAG,8200 fluorescence intensity (a.u.)
15,GAGTTTTCCGTGTGGAGGGTGTGGATTTTTTCGTGTGTTCCGGAGTCACCTAGTGCAG,15500 fluorescence intensity (a.u.)
16,GTTCTTTTGGGCAATCTCGTCTGTATTCCTTTGTCGTCTACGGAGTCACCTAGTGCAG,10800 fluorescence intensity (a.u.)
17,CGCTCCACATAGGCTAGGCCCATGTCCCTTAGAGGATCCTCGGAGTCACCTAGTGCAG,8380 fluorescence intensity (a.u.)
18,GGAGGAGGTGGAGGCGCTGCTGGTGGTGGAGGCCGTGGTGCGGAGTCACCTAGTGCAG,8020 fluorescence intensity (a.u.)
19,TATATTTTAATATTTTAATGTATGACGTCGTTGACTTTTTCGGAGTCACCTAGTGCAG,13800 fluorescence intensity (a.u.)

# — paper PMC7819943, “Rice protein-binding microarrays: a tool to detect cis-acting elements near promoter regions in rice”
